Among the data in PubChem BioAssay (NCI) are growth values, retold here.

The panel holds about 83,000 compounds, 20% with a hit somewhere; the sample as a whole holds those more often.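 For each line, cells grew in 96-well plates with the test compound present at a single concentration for 48 hours.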 Values without a mark were called inactive. Calls of active or inactive are those of the source. The calls were made as follows: active = growth percent below 10; inactive = the rest.

Some test systems named below: HCT-15 colon; HT29 colon; SNB-75 CNS; SNB-19 CNS; U251 CNS; PC-3 prostate; UACC-62 melanoma; LOX IMVI melanoma; SK-MEL-28 melanoma; SK-MEL-5 melanoma.
Test in all cases: NCI-60 one-dose screen, 48 h (100 = growth as untreated, 0 = no growth, -100 = all killed)
Conditions in all cases: 10 µM unless noted

On to `FC(F)(F)c1cccc([Si](F)(c2cccc(C(F)(F)F)c2)c2cccc(C(F)(F)F)c2)c1`, for which the growth in the test with HCT-15 colon was 72.1%; in the test on HT29 colon, 59.3%; with SNB-75 CNS, 80.4%; in the test with SNB-19 CNS, 77.7%; with U251 CNS it was 72.1%; in the test with PC-3 prostate, 24.2%. Also, the growth in the test on UACC-62 melanoma is 68.4%; in the test with LOX IMVI melanoma it was 72.9%; with SK-MEL-28 melanoma, 85.8%.

`CC(C)NCC(O)COc1ccc(CC(N)=O)cc1` (stereo unspecified): the growth was 99.3% in the test on HCT-15 colon; 103% in the test on HT29 colon; 99% in the test on SNB-75 CNS; 106% in the test on SNB-19 CNS; 101% in the test on U251 CNS; 92.5% in the test with PC-3 prostate. Moreover, the growth is 98.1% in the test on LOX IMVI melanoma and 103% with SK-MEL-28 melanoma.

In the case of `C[C@]12CC[C@@H]3c4ccc(O)c(N)c4CC[C@H]3[C@@H]1CC[C@@H]2O`, the growth with HCT-15 colon is 101%; with HT29 colon, 103%; with SNB-75 CNS it was 94.3%; with SNB-19 CNS, 109%; in the test with PC-3 prostate it was 97.6%; with SK-MEL-5 melanoma, 99.5%. Besides, the growth is 97.1% in the test on UACC-62 melanoma, 96.7% in the test with LOX IMVI melanoma and 118% in the test on SK-MEL-28 melanoma.

With `COc1ccc2c(c1)C(=O)/C(=C/c1ccc(OCC(=O)c3ccc(Cl)cc3)cc1)O2`, the growth with HCT-15 colon was 98.8%; in the test on HT29 colon, 100%; in the test on SNB-75 CNS, -0.258% (active); in the test on SNB-19 CNS, 101%; in the test with PC-3 prostate, 50.9%; with SK-MEL-5 melanoma, 131%. Also, the growth is 72.2% in the test with UACC-62 melanoma, 40.1% in the test with LOX IMVI melanoma and 104% with SK-MEL-28 melanoma.

Regarding `O=C1CCC(c2c(O)cc(O)c3c(=O)c(O)c(-c4ccc(O)c(O)c4)oc23)N1` (stereo unspecified), the growth with HCT-15 colon is 102%; in the test on HT29 colon, 84%; in the test with SNB-75 CNS it was 99.2%; in the test on SNB-19 CNS, 108%; with PC-3 prostate it was 93.3%; in the test on SK-MEL-5 melanoma, 101%. Besides, the growth in the test on LOX IMVI melanoma is 96.9%; in the test with SK-MEL-28 melanoma, 102%.

Regarding `Nc1nc(Cl)c2c(C(F)(F)F)cn(CC3CCNCC3)c2n1`, the growth was 35.6% with HCT-15 colon; 19.7% with HT29 colon; 97.6% in the test with SNB-75 CNS; 61.5% with SNB-19 CNS; 93.2% in the test with PC-3 prostate; 86.8% in the test on UACC-62 melanoma. In addition, the values for the growth in the test on LOX IMVI melanoma and in the test with SK-MEL-28 melanoma were -12.9% (active) and 83.6%, respectively.

Turning to `Nc1ncc(-c2ccc3ncnc(Nc4ccc(F)c(Cl)c4)c3c2)cn1`, the growth was 45.9% in the test with HCT-15 colon; 32.8% with HT29 colon; -12.6% (active) in the test on SNB-75 CNS; 90.5% with SNB-19 CNS; 64.5% in the test on PC-3 prostate; 95.8% with SK-MEL-5 melanoma. Moreover, the growth with UACC-62 melanoma was 103%; with LOX IMVI melanoma, 35.6%; in the test on SK-MEL-28 melanoma, 102%.

Turning to `COCCNC(C(=O)c1ccccc1)c1ccccc1` (stereo unspecified), the growth was 99.6% in the test with HCT-15 colon; 107% with HT29 colon; 88.2% in the test with SNB-75 CNS; 97% in the test with SNB-19 CNS; 92.7% in the test on PC-3 prostate; 96.6% with SK-MEL-5 melanoma. Also, the growth was 97.9% in the test with UACC-62 melanoma, 103% with LOX IMVI melanoma and 105% with SK-MEL-28 melanoma.

Take `COc1ccc(-n2c(-c3ccc(NC(=O)CCCl)cc3)nnc2-c2cc(OC)c(OC)c(OC)c2)cc1`: the growth in the test on HCT-15 colon was 41.1%; with HT29 colon it was 18.9%; in the test on SNB-75 CNS, 90.9%; with SNB-19 CNS, 52%; with PC-3 prostate, 49.8%; in the test on SK-MEL-5 melanoma, 48.2%. Further, the growth is 48.1% in the test on UACC-62 melanoma, 57.1% with LOX IMVI melanoma and 27.8% in the test with SK-MEL-28 melanoma.

For `C=CCOc1ccc(/C(Cl)=N/N=C(\Cl)c2cc(OC)c(OC)c(OC)c2)cc1`, the growth is 67.3% with HCT-15 colon; 53.2% with HT29 colon; 104% with SNB-75 CNS; 80.7% in the test on SNB-19 CNS; 65.1% with PC-3 prostate; 68.5% in the test on SK-MEL-5 melanoma. In addition, the growth with UACC-62 melanoma is 64.5%; in the test with LOX IMVI melanoma, 80.5%; in the test on SK-MEL-28 melanoma, 88.1%.

On to `O=C(O)c1ccc2nc(-c3ccc(OCCCCCOc4ccc(-c5nc6ccc(C(=O)O)cc6[nH]5)cc4)cc3)[nH]c2c1`, for which the growth is 74.3% with HCT-15 colon; 51.4% in the test on HT29 colon; 96% in the test with SNB-75 CNS; 59.6% with SNB-19 CNS; 90% in the test on PC-3 prostate; 3.26% (active) with SK-MEL-5 melanoma. Besides, the growth in the test with UACC-62 melanoma is 53%; in the test with LOX IMVI melanoma, 82%; in the test with SK-MEL-28 melanoma, 46.9%.

Turning to `COc1ccc(-c2cnc(-c3ccc(F)cc3)[nH]2)cc1`, the growth with HCT-15 colon is 53.2%; with HT29 colon it was 16.4%; in the test on SNB-75 CNS, 98.6%; in the test with SNB-19 CNS it was 98.5%; in the test on PC-3 prostate, 73.7%; in the test on SK-MEL-5 melanoma, 101%. For the same compound, the results for the growth in the test with UACC-62 melanoma, with LOX IMVI melanoma and in the test on SK-MEL-28 melanoma were 82.2%, 6.54% (active) and 110%, respectively.

As to `CCN(CC)CCNC(=O)c1c(C)[nH]c(/C=C2\C(=O)Nc3cc(NC(=O)NC(=O)c4ccc(OC)cc4F)ccc32)c1C`, the growth in the test with HCT-15 colon is 72.7%; with HT29 colon it was 31.7%; in the test with SNB-75 CNS, 94%; with SNB-19 CNS it was 92.4%; in the test with PC-3 prostate, 86.8%; with SK-MEL-5 melanoma, 85.3%. Besides, the figures for the growth with LOX IMVI melanoma and in the test with SK-MEL-28 melanoma were 97% and 99.7%, respectively.

For `c1ccc2c(c1)Oc1cccnc1-n1nccc1-2`, the growth was 108% with HCT-15 colon; 99.7% with HT29 colon; 88.8% with SNB-75 CNS; 103% in the test with SNB-19 CNS; 89.7% in the test on PC-3 prostate; 95.7% with SK-MEL-5 melanoma. Besides, the growth was 84.7% with UACC-62 melanoma, 96.3% with LOX IMVI melanoma and 102% in the test on SK-MEL-28 melanoma.

Take `COC(=O)c1ccc2c(c1)Oc1ccc(Cl)cc1-c1cc(C)nn1-2`: the growth in the test on HCT-15 colon is 91.6%; in the test with HT29 colon it was 74.3%; with SNB-75 CNS, 63.3%; in the test with SNB-19 CNS, 68.8%; in the test on PC-3 prostate, 76%; in the test on SK-MEL-5 melanoma, 86%. Moreover, the figures for the growth in the test with UACC-62 melanoma, with LOX IMVI melanoma and in the test on SK-MEL-28 melanoma were 84.7%, 57.9% and 106%, respectively.
